# “And” between values parts separate entries of the source, which are not always exact repeats. Equal entries are not always repeated. Results filed as inconclusive are left out. The source made the active and inactive calls.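 The calls were made as follows, unless noted: active = normalized viability below 100% at a tested concentration; inactive = the rest.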
# Key:
# [1] = kinase inhibitors against Plasmodium liver-stage infection, cell-based, known kinase inhibitor set, luminescence, hepatoma host viability (AID 624392; call rule not given here;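 also: infected cells incubated roughly two days before readout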); details: Plasmodium liver stage in hepatoma cells, luciferase luminescence, concentration not given here; liver cell % of control: measured here: host liver cell viability; parasite % of control: stronger effect = lower value
# [2] = modulators of glucocorticoid suppression of NF-kB, cell-based, luciferase, IL-1B stimulus, dexamethasone (AID 624486; call rule not given here;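 as to percent of negative control (+Dex): 100% = mean signal of vehicle control wells on the plate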); details: NF-kB luciferase reporter, IL-1B + dexamethasone, luminescence; percent of negative control (+Dex): actives lie on both sides, concentration not given here; z-score: measured here: IL-1B alone, no Dex
# [3] = kinase inhibitors altering Pseudomonas killing of worms, whole organism (AID 651566; call rule not given here;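 also: tested at 14 µM; sign flipped so higher z means a lower ratio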); details: C. elegans killed by P. aeruginosa, survival ratio
# [4] = activators of macrophage pro-inflammatory response, cell-based, murine, luminescence (AID 652131; call rule not given here); details: murine macrophage pro-inflammatory reporter, stronger effect = higher value
# [5] = biological target: Cellular tumor antigen p53 (Homo sapiens) (UniProt P04637); experiment: kinase inhibitors altering GFP-p53 stability in HPV16-positive cells, imaging, known kinase inhibitor set, EGFP/DsRed ratio (AID 1053116; call rule not given here;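 also: cells exposed to compounds for 24 h at 37 °C before reading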); details: stronger effect = higher value; EGFP object count: measured here: GFP-p53 positive objects count
# [6] = IRF3 reporter activation in THP-1 macrophages, cell-based, PMA-stimulated THP-1, luminescence (AID 1053176; call rule not given here); details: PMA-differentiated THP-1, IRF3 reporter luminescence; stronger effect = higher value
# [7] = survival rescue of mitochondrial mutant cells in low glucose, primary screen, MELAS cybrids, Rieske KO mouse fibroblasts, CellTiter-Glo (AID 1508586;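 active = mean z-score across replicates of 1.96 or higher in either the MELAS or the Rieske mutant cell line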;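 also: z relative to plate mean and SD of compound and empty wells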)
# [8] = growth inhibition of DIPG glioma cells, dose response, cell-based, SU-DIPG-XIII, MIPE4.0, CellTiter-Glo, qHTS (AID 1347061; cut-off not given, nearly all actives have AC50 up to about 37 µM;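 also: cells exposed to compound for 48 hours before readout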); details: SU-DIPG-XIII viability, CellTiter-Glo ATP luminescence
# [9] = growth inhibition of DIPG glioma cells, dose response, cell-based, JHH-DIPG-1, MIPE4.0, CellTiter-Glo, qHTS (AID 1347062; cut-off not given, nearly all actives have AC50 up to about 27 µM;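 as to AC50: cells exposed to compound for two days before readout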); details: JHH-DIPG-1 viability, CellTiter-Glo ATP luminescence
# [10] = growth inhibition of DIPG glioma cells, dose response, cell-based, SU-DIPG-IV, MIPE4.0, CellTiter-Glo, qHTS (AID 1347063; cut-off not given, nearly all actives have AC50 up to about 30 µM;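 also: compound exposure lasted 48 hours before the viability readout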); details: SU-DIPG-IV viability, CellTiter-Glo ATP luminescence
# [11] = SU-DIPG-VI glioma cell viability, MIPE4.0 library, CellTiter-Glo luminescence, qHTS (AID 1347066; cut-off not given, nearly all actives have AC50 up to about 30 µM;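 also: cells exposed to compound for 48 hours before readout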); details: CellTiter-Glo ATP luminescence
# [12] = JHH-DIPG-1 glioma cell viability, MIPE5.0 library, CellTiter-Glo luminescence, qHTS (AID 1347067; cut-off not given, nearly all actives have AC50 up to about 26 µM;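 also: cells exposed to compound for 48 hours before readout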); details: JHH-DIPG-1 glioma viability, CellTiter-Glo ATP luminescence
# [13] = modifiers of HSF1 nuclear foci, imaging, Selleck Cancer Library (AID 1347162; in the data active = plate-normalised HSF1 focus index below about 0.46); details: human cells, at 10 µM; SSMD: measured here: HSF1 foci SSMD mean; cell count: measured here: cell number; plate-normalised HSF1 focus index: stronger effect = lower value
# [14] = growth inhibition of DIPG glioma cells, dose response, cell-based, SU-DIPG-XVII, MIPE5.0, CellTiter-Glo, qHTS (AID 1347060; cut-off not given, nearly all actives have AC50 up to about 26 µM); details: SU-DIPG-XVII viability, CellTiter-Glo ATP luminescence
# [15] = viability loss in pontine glioma line – cell-based, SU-DIPG-XXV, MIPE5.0, CellTiter-Glo, qHTS, dose response (AID 1347065; cut-off not given, nearly all actives have AC50 up to about 26 µM;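 also: cells exposed to compound for 48 hours before ATP readout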); details: CellTiter-Glo ATP luminescence
# [16] = SU-DIPG-XXV glioma cell viability, MIPE5.0 library, qHTS (AID 1347068; cut-off not given, nearly all actives have IC50 up to about 30 µM)
# [17] = ovarian cancer cell viability with rucaparib, profiling panel, oncology-focused library, rucaparib conditional (AID 1508598); details: patient-derived ovarian cancer cells, CellTiter-Glo viability, 144 h, stronger effect = lower value
# [18] = viability rescue of complex I mutant cybrids, primary screen, cell-based, galactose medium, ATP luminescence (AID 1645843;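 active = z-score of at least 1.8 in each of two replicates, scored against plate mean and spread of sample wells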;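 also: positive z means more ATP and so rescue of galactose-driven cybrid death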); details: complex I mutant cybrid cells, 72 h, stronger effect = higher value
# [19] = MELAS cybrid survival, CellTiter-Glo 48 h, stronger effect = higher value
# [20] = Rieske KO mouse fibroblast survival, CellTiter-Glo 72 h
# Cellular tumor antigen p53 (Homo sapiens), sequence (P04637 whole entry, looked up): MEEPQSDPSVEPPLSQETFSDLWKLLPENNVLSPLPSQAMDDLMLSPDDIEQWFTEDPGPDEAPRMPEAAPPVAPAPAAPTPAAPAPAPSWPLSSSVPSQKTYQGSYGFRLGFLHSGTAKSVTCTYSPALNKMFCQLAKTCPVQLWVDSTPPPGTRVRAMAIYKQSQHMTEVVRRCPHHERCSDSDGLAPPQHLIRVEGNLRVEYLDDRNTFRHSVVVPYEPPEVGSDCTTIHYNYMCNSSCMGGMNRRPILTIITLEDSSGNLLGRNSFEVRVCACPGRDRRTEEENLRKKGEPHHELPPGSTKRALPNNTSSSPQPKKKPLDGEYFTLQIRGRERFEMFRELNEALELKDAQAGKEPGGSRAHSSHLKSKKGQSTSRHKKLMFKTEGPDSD
structure (smiles),measurement,setting,value
NS(=O)(=O)c1cccc(N=Cc2c(O)[nH]c3ccccc23)c1,liver cell % of control,[1],80.7%
same,parasite % of control,[1],106% (inactive)
same,percent of negative control (+Dex),[2],89.5% (inactive)
same,z-score,[2],0.485
same,z-score,[3],-1.3 (inactive)
same,z-score,[4],1.25 (inactive)
same,EGFP object count,[5],7
same,EGFP/DsRed ratio,[5],0.162 (inactive)
same,fraction signal,[6],-0.0005 (inactive)
same,z-score,[7]; [19],1.07 (inactive)
same,z-score,[7]; [20],-0.155
CN(C)CCOc1ccc(-c2nc(-c3ccc4c(c3)CC/C4=N\O)c(-c3ccncc3)[nH]2)cc1,liver cell % of control,[1],69.4%
same,parasite % of control,[1],215% (inactive)
same,percent of negative control (+Dex),[2],118% (inactive)
same,z-score,[2],0.795
same,z-score,[3],-0.45 (inactive)
same,z-score,[4],1.26 (inactive)
same,EGFP object count,[5],9
same,EGFP/DsRed ratio,[5],0.212 (inactive)
same,fraction signal,[6],-0.008 (inactive)
same,outcome,[8],inactive
same,AC50,[9],18.7 µM (active)
same,AC50,[10],13.2 µM (active)
same,AC50,[11],11.8 µM (active)
same,AC50,[12],16.6 µM (active)
same,SSMD,[13],1.6
same,cell count,[13],7550
same,plate-normalised HSF1 focus index,[13],1.1 (inactive)
same,z-score,[7]; [19],0.717
same,z-score,[7]; [20],2.06
NC(=O)c1ccc(-c2nc(-c3ccc4c(c3)OCO4)c(-c3ccccn3)[nH]2)cc1,liver cell % of control,[1],92.1%
same,parasite % of control,[1],99.9% (inactive)
same,percent of negative control (+Dex),[2],92% (inactive)
same,z-score,[2],0.215
same,z-score,[3],-0.47 (inactive)
same,z-score,[4],5.36 (inactive)
same,EGFP object count,[5],5.5
same,EGFP/DsRed ratio,[5],0.161 (inactive)
same,fraction signal,[6],-0.007 (inactive)
same,outcome,[14],inactive
same,outcome,[8],inactive
same,outcome,[9],inactive
same,outcome,[10],inactive
same,outcome,[15],inactive
same,outcome,[11],inactive
same,outcome,[16],inactive
same,SSMD,[13],0.986
same,cell count,[13],7590
same,plate-normalised HSF1 focus index,[13],1.06 (inactive)
same,z-score,[7]; [19],-0.87 (inactive) and -0.497 (inactive)
same,z-score,[7]; [20],-0.512 and 0.389
same,viability,"[17]; at 0.000305 µM, OCI-C5x cells, with rucaparib 10 µM, 100% = cells with rucaparib alone",134% (inactive)
same,viability,"[17]; at 0.000305 µM, OCI-C5x cells, without rucaparib",138% (inactive)
same,viability,"[17]; at 0.000305 µM, OCI-P5x cells, with rucaparib 20 µM, 100% = cells with rucaparib alone",116% (inactive)
same,viability,"[17]; at 0.000305 µM, OCI-P5x cells, without rucaparib",105% (inactive)
same,viability,"[17]; at 0.00122 µM, OCI-C5x cells, with rucaparib 10 µM, 100% = cells with rucaparib alone",135% (inactive)
same,viability,"[17]; at 0.00122 µM, OCI-C5x cells, without rucaparib",143% (inactive)
same,viability,"[17]; at 0.00122 µM, OCI-P5x cells, with rucaparib 20 µM, 100% = cells with rucaparib alone",110% (inactive)
same,viability,"[17]; at 0.00122 µM, OCI-P5x cells, without rucaparib",103% (inactive)
same,viability,"[17]; at 0.00488 µM, OCI-C5x cells, with rucaparib 10 µM, 100% = cells with rucaparib alone",139% (inactive)
same,viability,"[17]; at 0.00488 µM, OCI-C5x cells, without rucaparib",135% (inactive)
same,viability,"[17]; at 0.00488 µM, OCI-P5x cells, with rucaparib 20 µM, 100% = cells with rucaparib alone",108% (inactive)
same,viability,"[17]; at 0.00488 µM, OCI-P5x cells, without rucaparib",99.5% (active)
same,viability,"[17]; at 0.0195 µM, OCI-C5x cells, with rucaparib 10 µM, 100% = cells with rucaparib alone",136% (inactive)
same,viability,"[17]; at 0.0195 µM, OCI-C5x cells, without rucaparib",143% (inactive)
same,viability,"[17]; at 0.0195 µM, OCI-P5x cells, with rucaparib 20 µM, 100% = cells with rucaparib alone",112% (inactive)
same,viability,"[17]; at 0.0195 µM, OCI-P5x cells, without rucaparib",101% (inactive)
same,viability,"[17]; at 0.0781 µM, OCI-C5x cells, with rucaparib 10 µM, 100% = cells with rucaparib alone",130% (inactive)
same,viability,"[17]; at 0.0781 µM, OCI-C5x cells, without rucaparib",147% (inactive)
same,viability,"[17]; at 0.0781 µM, OCI-P5x cells, with rucaparib 20 µM, 100% = cells with rucaparib alone",106% (inactive)
same,viability,"[17]; at 0.0781 µM, OCI-P5x cells, without rucaparib",94.4% (active)
same,viability,"[17]; at 0.313 µM, OCI-C5x cells, with rucaparib 10 µM, 100% = cells with rucaparib alone",130% (inactive)
same,viability,"[17]; at 0.313 µM, OCI-C5x cells, without rucaparib",146% (inactive)
same,viability,"[17]; at 0.313 µM, OCI-P5x cells, with rucaparib 20 µM, 100% = cells with rucaparib alone",105% (inactive)
same,viability,"[17]; at 0.313 µM, OCI-P5x cells, without rucaparib",102% (inactive)
same,viability,"[17]; at 1.25 µM, OCI-C5x cells, with rucaparib 10 µM, 100% = cells with rucaparib alone",146% (inactive)
same,viability,"[17]; at 1.25 µM, OCI-C5x cells, without rucaparib",153% (inactive)
same,viability,"[17]; at 1.25 µM, OCI-P5x cells, with rucaparib 20 µM, 100% = cells with rucaparib alone",114% (inactive)
same,viability,"[17]; at 1.25 µM, OCI-P5x cells, without rucaparib",92.1% (active)
same,viability,"[17]; at 5 µM, OCI-C5x cells, with rucaparib 10 µM, 100% = cells with rucaparib alone",198% (inactive)
same,viability,"[17]; at 5 µM, OCI-C5x cells, without rucaparib",187% (inactive)
same,viability,"[17]; at 5 µM, OCI-P5x cells, with rucaparib 20 µM, 100% = cells with rucaparib alone",102% (inactive)
same,viability,"[17]; at 5 µM, OCI-P5x cells, without rucaparib",93.9% (active)
same,z-score,[18],-0.03 (inactive)

# From PubChem BioAssay
